# Measurements from ChEMBL document CHEMBL4513141, “CO-ADD screening of NIH (USA) - Clinical Collection” (2021).
# Potency and affinity values are given separately.
# Key:
# Klebsiella pneumoniae = conditions: Concentration 20 uM; ASSAY_TEST Inhibition of Bacterial Growth; detection method Absorption (OD600); MEDIA CAMHB; plate type 384well; NBS; CORNING #3640; time 18 hr
# Candida albicans = conditions: 20 µM
# Cryptococcus neoformans = conditions: Concentration 20 uM; ASSAY_TEST Inhibition of Fungal Growth; detection method Resazurin; Absorption (OD600-OD570); plate type 384well; NBS; CORNING #3640
SMILES,Inhibition (Klebsiella pneumoniae) [%],Inhibition (Candida albicans) [%],Inhibition (Cryptococcus neoformans) [%]
CCc1cc(C(N)=S)ccn1 [ETHIONAMIDE],13.14,1.99,-7.71
CC1CC2C3CCC4=CC(=O)C=CC4(C)[C@@]3(Cl)C(O)CC2(C)C1(O)C(=O)CO (stereo not given in full),12.23,3.02,-2.46
COc1cc(C)nc(-n2nc(C)cc2OC)n1 [EPIRIZOLE],10.39,-0.63,1.6
COc1ccc2cc([C@H](C)C(=O)[O-])ccc2c1.[Na+] [NAPROXEN SODIUM],13.03,9.05,-1.8
Nc1ccn([C@@H]2CS[C@H](CO)O2)c(=O)n1 [LAMIVUDINE],20.65,2.4,-7.82
COc1cc2nc(N3CCN(C(=O)C4CCCO4)CC3)nc(N)c2cc1OC (stereo not given) [TERAZOSIN],3.6,3.05,0.02
CC(=O)S[C@@H]1CC2=CC(=O)CC[C@]2(C)[C@H]2CC[C@@]3(C)[C@@H](CC[C@@]34CCC(=O)O4)[C@H]12 [SPIRONOLACTONE],18.33,1.56,-2.8
Oc1ccc(/C=C/c2cc(O)cc(O)c2)cc1 [RESVERATROL],12.99,2.92,-4.32
CCC1=C(C)CN(C(=O)NCCc2ccc(S(=O)(=O)NC(=O)N[C@H]3CC[C@H](C)CC3)cc2)C1=O [GLIMEPIRIDE],11.97,1.98,-2.89
O=c1c(O[C@@H]2O[C@H](CO)[C@H](O)[C@H](O)[C@H]2O)c(-c2ccc(O)c(O)c2)oc2cc(O)cc(O)c12 [HYPEROSIDE],17.1,1.21,-13.27
CC[C@@H]1C(=O)OC[C@@H]1Cc1cncn1C.Cl [PILOCARPINE HYDROCHLORIDE],13.79,2.29,-1.97
COc1ccc2c(c1)c(CC(=O)O)c(C)n2C(=O)c1ccc(Cl)cc1.O,8.34,3.53,1.93
CN(C)CCOC(C)(c1ccccc1)c1ccccn1.O=C(O)CCC(=O)O (stereo not given) [DOXYLAMINE SUCCINATE],9.97,0.07,-8.18
CC(=O)O[C@]1(C(C)=O)CC[C@H]2[C@@H]3C[C@H](C)C4=CC(=O)CC[C@]4(C)[C@H]3CC[C@@]21C [MEDROXYPROGESTERONE ACETATE],17.28,4.88,-5.46
OCCN(CCO)c1nc(N2CCCCC2)c2nc(N(CCO)CCO)nc(N3CCCCC3)c2n1 [DIPYRIDAMOLE],2.81,2.59,5.59
CCN(CC)CCOC(=O)C1(C2CCCCC2)CCCCC1.Cl [DICYCLOMINE HYDROCHLORIDE],5.74,3.82,-0.13
CC(=O)C1(O)CCC2C3CC(C)C4=CC(=O)C=CC4(C)C3(F)C(O)CC21C (stereo not given),4.1,2.21,-3.1
COC(=O)CCc1ccc(OCC(O)CNC(C)C)cc1.Cl (stereo not given) [ESMOLOL HYDROCHLORIDE],3.48,1.99,-7.33
C[C@@H]1O[C@@H](OC[C@H]2O[C@@H](Oc3c(-c4ccc(O)c(O)c4)oc4cc(O)cc(O)c4c3=O)[C@H](O)[C@@H](O)[C@@H]2O)[C@H](O)[C@H](O)[C@H]1O [RUTIN],10.13,3.37,-5.7
CN(CCOc1ccc(CC2SC(=O)NC2=O)cc1)c1ccccn1.O=C(O)/C=C\C(=O)O (stereo not given) [ROSIGLITAZONE MALEATE],9.63,0.75,-9.6
Cl.c1ccc(CC2=NCCN2)cc1 [TOLAZOLINE HYDROCHLORIDE],3.87,2.51,-1.43
CNCCCCOc1ccccc1Cc1ccccc1.Cl,18.69,1.66,-8.24
CCc1cccc2c3c([nH]c12)C(CC)(CC(=O)O)OCC3 (stereo not given) [ETODOLAC],6.96,1.19,-2.08
CSc1ccc2c(c1)N(CCC1CCCCN1C)c1ccccc1S2.Cl (stereo not given) [THIORIDAZINE HYDROCHLORIDE],9.7,4.12,4.01
COc1cc2nc(N(C)CCCNC(=O)C3CCCO3)nc(N)c2cc1OC (stereo not given) [ALFUZOSIN],-2.08,-0.8,-5.01
